TEAD-YAP block – TEAD-YAP interaction inhibition, primary screen, TEAD-YAP interaction inhibitor project, luminescence, HEK-TIYL cells | TEAD-Gal4/YAP UAS-luciferase luminescence | inhibition, % at 9.12 µM | 640,000 compounds, 1.4% hits; in the data active = inhibition above about 32%
MITF inh – MITF inhibitors, primary screen, biochemical, AlphaScreen, human; AlphaScreen MITF homodimerization, bead proximity signal; inhibition, % at 2.6 µM; 650,000 compounds, 0.91% hits; AID 1259374, 2018; in the data active = inhibition above about 50%
GPR151 ag – activators of human GPR151, primary screen, cell-based, PathHunter beta-arrestin, luminescence; G-protein coupled receptor 151 (Homo sapiens), Q8TDV0; activation, % at 11.2 µM; 650,000 compounds, 1% hits; PathHunter beta-arrestin GPR151 cells; in the data active = activation above about 4.9%
FBW7 act – FBW7 E3 ligase activators, primary screen, biochemical, AlphaScreen, human. F-box/WD repeat-containing protein 7 (Homo sapiens), Q969H0. normalized activity (activation), % at 26.1 µM. 650,000 compounds, 0.13% hits. AlphaScreen FBW7–phospho-cyclin E peptide binding, activator screen. AID 1259310, 2017; in the data active = normalized activity above about 1.9%;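 note: purified mutant Fbw7 with reduced substrate affinity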
Target sequence (Q969H0 whole entry, looked up): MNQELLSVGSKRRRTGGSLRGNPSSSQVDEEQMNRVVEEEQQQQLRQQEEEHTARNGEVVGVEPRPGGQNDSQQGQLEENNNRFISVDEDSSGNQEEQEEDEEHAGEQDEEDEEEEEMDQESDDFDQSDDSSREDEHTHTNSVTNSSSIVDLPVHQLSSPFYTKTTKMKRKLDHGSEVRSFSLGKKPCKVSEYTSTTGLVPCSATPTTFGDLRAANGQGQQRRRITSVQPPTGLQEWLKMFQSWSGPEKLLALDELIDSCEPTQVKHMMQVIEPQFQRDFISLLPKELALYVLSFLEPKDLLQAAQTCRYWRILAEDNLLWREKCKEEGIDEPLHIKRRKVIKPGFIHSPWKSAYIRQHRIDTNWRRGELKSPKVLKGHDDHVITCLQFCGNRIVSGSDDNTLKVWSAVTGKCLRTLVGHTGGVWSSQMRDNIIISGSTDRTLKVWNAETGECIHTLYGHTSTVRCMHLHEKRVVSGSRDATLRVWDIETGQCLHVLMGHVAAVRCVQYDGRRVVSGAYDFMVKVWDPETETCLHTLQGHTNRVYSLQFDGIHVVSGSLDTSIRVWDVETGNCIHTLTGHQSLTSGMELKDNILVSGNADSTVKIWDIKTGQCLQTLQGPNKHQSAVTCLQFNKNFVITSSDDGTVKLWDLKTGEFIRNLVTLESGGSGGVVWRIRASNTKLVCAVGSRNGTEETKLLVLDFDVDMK
MITF inh conf – MITF inhibitors, retest of hits, confirmation, biochemical, AlphaScreen, triplicate; AlphaScreen MITF homodimerization, biotin/His-MITF beads; inhibition, % at 2.6 µM; shares compounds with MITF inh; 4,700 compounds, 16% hits;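 active = inhibition above a cutoff derived from the DMSO control wells, cut at about 28% in these data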;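 note: inhibitors lower the bead chemiluminescence by keeping MITF from dimerizing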
AS interf DR – AlphaScreen optical interference compounds, dose response, counter-screen, biochemical, HTS; shares compounds with MITF inh; AlphaScreen optical interference counterscreen, cell-free; IC50, µM; 480 compounds, 6% hits; call rule not given here
AlphaScreen intf2 – AlphaScreen optical interference compounds, counter-screen for MITF inhibitor project, biochemical, triplicate; 4,700 compounds, 7.6% hits; shares compounds with MITF inh; LysRS AlphaScreen counterscreen, signal interference; inhibition, % at 2.6 µM;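 active = inhibition above a cutoff derived from the DMSO control wells, cut at about 30% in these data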
Hits are given with their value; – = inactive; · = not tested or not shown; ! = not confirmed by another sample. Only some compounds are listed: those with a hit (about 3.5% of all), similar ones and a draw of the others.

SMILES	TEAD-YAP block	MITF inh	GPR151 ag	FBW7 act	MITF inh conf	AlphaScreen intf2	others
CCOC(=O)c1cnc(-n2[nH]c(C)c(CCO)c2=O)[nH]c1=O	–	86	–	–	–	65
c1ccc(-c2ccccc2OCCCN2CCOCC2)cc1	–	91	–	–	–	–
CCCNc1nc(Nc2cc(OC)c(OC)c(OC)c2)nc2c1ncn2CCN1CCCC1=O	–	–	–	–	·	·
Cc1ccccc1CSc1ncccc1C(=O)N1CCN(c2cccc(Cl)c2)CC1	–	–	–	–	·	·
COc1cccc(CN2CCN(C3CCCCCC3)CC2)c1OC	–	71	–	–	–	–
COC(=O)C(N)CSC1CCCCO1 (stereo not given)	–	55.6	–	–	–	–
O=[N+]([O-])c1ccccc1CN1CCN(c2ccccn2)CC1	–	54	–	–	–	–
O=Cc1cc(Cl)ccc1OCCOc1ccccc1	–	–	–	–	·	·
Cc1cc(C)n2nc(SCC(=O)NCCN(C)C)nc2n1	–	–	–	–	·	·
O=C(NCc1cccnc1)C(=O)NCc1cccnc1	–	72	–	–	–	–
COc1ccc(S(=O)(=O)N2CCC(N3CCN(c4ccccc4OC)CC3)CC2)cc1	–	89	–	–	–	–
CCCCc1ncc(CN2CCC3(CCC(CNC(=O)c4ccccc4)O3)CC2)[nH]1 (stereo not given)	–	84.1	–	–	–	–
CCOc1cc(C=O)ccc1OCC(=O)OC	–	–	–	–	·	·
Cc1cc(C)nc(/N=C(\N)Nc2cc(Cl)ccc2C)n1	–	–	–	–	·	·
CC(=O)NC1(c2ccccc2)CCN(C(=O)N2CCOCC2)CC1	–	81.7	–	–	–	–
COc1ccc(NC(=O)c2cccc(Cl)c2Cl)cc1Cl	–	–	–	–	·	·
COc1cccc(C(=O)N2CCN(Cc3cccc(Br)c3)CC2)c1	–	54	–	–	–	–
C/C(=N\Nc1ccc(S(=O)(=O)O)cc1)c1cccc(Br)c1	–	56	–	–	38	–	AS interf DR=–
O=C(NC1CCCCC1)c1ccc2c(=O)n(Cc3cccc(Br)c3)c(=S)[nH]c2c1	–	–	–	–	·	·
COc1ccc(C(=O)CSc2ncn[nH]2)cc1C	–	69	–	–	–	–
COc1ccc(OC)c(NC(=O)CCc2nnc3ccc(N4CCCCC4)nn23)c1	–	–	–	–	·	·
COc1ccc(-n2nc3c(c2NC(=O)c2ccc4c(c2)OCO4)CSC3)cc1	–	89	–	–	–	–
FC(F)(F)c1ccc(Nc2nc(Nc3ccc4c(c3)OCO4)c3[nH]cnc3n2)cc1	–	–	–	–	·	·
O=C(O)c1ccccc1-c1ccc(/C=C/[N+](=O)[O-])o1	–	81	–	–	73	–	AS interf DR=–
Fc1cccc(CN2CCCNCC2)c1	–	–	–	–	·	·
SMILES	TEAD-YAP block	MITF inh	GPR151 ag	FBW7 act	MITF inh conf	AlphaScreen intf2	others
COc1ccc(CN2CCN(CCCc3ccccc3)CC2)c(OC)c1	–	74.3	–	–	–	–
CCOC(=O)N1CCN(C(=O)CN2CCN(CC)CC2)CC1	–	70.6	–	–	–	–
CS(=O)(=O)N1CCC(C(=O)N2CCN(c3nc4c(Cl)cccc4s3)CC2)CC1	–	–	–	–	·	·
Nc1nnc(SCc2ccc(Br)cc2)s1	–	–	–	–	·	·
O=C(O)c1c2c(nc3ccc(S(=O)(=O)N4CCC(C(=O)O)CC4)cc13)CCC2	–	68	–	–	31	–	AS interf DR=–
O=C(OCC(=O)N1CCNC1=O)c1cc(-c2ccc(Cl)cc2)nc2ccccc12	–	–	–	–	·	·
OCCN1CCN(Cc2ccc(O)cc2)CC1	–	86.3	–	–	–	–
c1ccc(Oc2ccccc2-c2cnc(NCc3ccco3)c3nccn23)cc1	–	–	–	–	·	·
C[C@@H](O)[C@@H]1NC(=O)[C@H]2CN(C(=O)NC3CCCCC3)CCN2C1=O	–	80	–	–	73	–	AS interf DR=–
COc1ccc(OC)c(CN2CCN(Cc3ccco3)CC2)c1	–	78.7	–	–	–	–
Oc1ccc(CNc2ccccc2Br)c2cccnc12	–	71	–	–	42	87
O=C(Nc1ccc2ccccc2c1)c1scc2c1CCCC2	–	–	–	–	·	·
COC(=O)c1cc(S(=O)(=O)Nc2cccc3c2CCCC3)cn1C	–	–	–	–	·	·
c1cc2c(cc1CN1CCN(C3CCCCCC3)CC1)OCO2	–	65	–	–	–	–
CCOC(=O)C1(Cc2ccccc2C(F)(F)F)CCN(C(=O)Cc2nonc2C)CC1	–	–	–	–	·	·
Cc1nc(C(C)NC(=O)C2CC(Cc3cccc(F)c3)=NO2)cs1 (stereo not given)	–	–	–	–	·	·
CN1CCCC1=NC(=O)c1ccccc1Br	–	–	–	–	·	·
CN1C(=O)C2(NN=C(Cc3ccccc3)S2)c2ccccc21 (stereo not given)	–	–	–	–	·	·
CCOC(=O)COc1ccc(C=O)cc1OCC	–	76	–	–	–	–
CCOC(=O)c1cn(C(C)CO)c2c(F)c(F)c(F)cc2c1=O (stereo not given)	–	–	–	–	·	·
